High-throughput results deposited in PubChem by several laboratories.
Rev-erbA mod: Rev-erb alpha (human) modulation; P20393; Rev-erbα–FITC-DNA binding, fluorescence polarization, 90 min; activity, % at 10 µM; 370,000 tested, 0.79% active; AID 1259318;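 active = activity above about 14%, limit read from the data; passing the limit was not always enough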;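 note: 0% = DMSO wells with 35 nM protein and 100% = DMSO wells with 750 nM protein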
RAM network inh: yeast RAM network inhibition; inhibition, % at 50 µM; S. cerevisiae dse1pr::URA3 reporter, 5-FOA growth OD615, 2 d; analog-sensitive cbk1-as2 kinase mutant strain; 190,000 tested, 1.8% active;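 active = inhibition above a set limit, 3 SD over mean compound inhibition, cut at about 8.4% in these data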;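 note: 0% = DMSO-only wells with no growth and 100% = 10 µM 1-NA-PP1 full growth; inhibition rescues growth on 5-FOA so higher OD means more RAM inhibition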
PGE2 EP2 inh: blocks the human prostaglandin E2 receptor EP2 | C6 glioma cells expressing human EP2, cAMP TR-FRET; cells stimulated with saturating PGE2 | 260,000 tested, 0.52% active | inhibition, % at 25 µM | P43116;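 active = percent inhibition above 40 after rounding to a whole number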;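 note: rat C6 glioma host cells with rolipram phosphodiesterase inhibitor present; the protocol text gives 20 µM as final concentration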
Target sequence (P43116 whole entry, looked up): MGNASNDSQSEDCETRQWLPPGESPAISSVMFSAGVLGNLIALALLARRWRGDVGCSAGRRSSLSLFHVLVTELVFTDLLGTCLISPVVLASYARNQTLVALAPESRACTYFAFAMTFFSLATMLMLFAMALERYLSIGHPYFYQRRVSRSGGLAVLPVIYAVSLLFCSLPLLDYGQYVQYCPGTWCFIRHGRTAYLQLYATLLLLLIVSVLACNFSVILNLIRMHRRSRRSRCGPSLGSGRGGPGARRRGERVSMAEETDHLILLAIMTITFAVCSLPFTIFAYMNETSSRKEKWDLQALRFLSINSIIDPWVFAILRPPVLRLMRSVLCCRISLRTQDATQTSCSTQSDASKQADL
SKN-1 inh: inhibitors of C. elegans SKN-1; C. elegans VP596 Pgst-4::GFP/RFP ratio, acrylamide-induced, 24 h; inhibition, % at 21.8 µM; 360,000 tested, 0.49% active; AID 624304;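 active = interference check ratio from 0.5 to 1.5 plus GFP to RFP signal ratio inhibition reaching or exceeding a fixed threshold, cut at about 30% in these data, passing the limit was not always enough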
PG9 binder: PG9 antibody binding by small molecule; TR-FRET gp120-PG9 antibody binding; inhibition, % at 6.7 µM; 360,000 tested, 0.43% active; AID 624416; in the data active = inhibition above about 8.5%
EP2 mod: modulates human prostaglandin E2 receptor EP2 signaling; 260,000 tested, 0.83% active; AID 940; EP2-expressing cells, cAMP HTRF FRET, PGE2 co-stimulation; P43116; induction, % at 25 µM;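 active = compounds whose cAMP rise, as percent of the full-agonist control response, exceeds 60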;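 note: rat C6 glioma line stably carrying human EP2 under a CMV promoter; the protocol text gives 20 µM as final concentration; 100% = response of wells given 1 µM PGE2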
Rev-erbA confirm: confirmation of modulators of human Rev-erb alpha DNA binding; 3,000 tested, 61% active; Rev-erb alpha FITC-DNA binding, fluorescence polarization, 90 min; AID 1259319; shares compounds with Rev-erbA mod; activation, % at 25 µM;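 active = activation at or above a set limit, or at least 3 SD above the negative control mean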;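 note: 0% = 35 nM protein with DMSO and 100% = 750 nM protein high control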
RORg DNA counter: counter-screen for Rev-erb alpha modulators: RORgamma DNA binding. shares compounds with Rev-erbA mod. purified RORgamma protein-FITC-DNA binding, fluorescence polarization. IC50, µM. 910 tested, 8% active. AID 1259320;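 active = Compounds whose fitted half-maximal concentration for disrupting protein-DNA binding is below 10 micromolar; the record names Rev-erb in its text, so the target is in doubt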
Starred values were filed as active, the others as inactive; i = inactive; · = no result shown. Shown are actives, neighbours in structure and some others; about 2.9% of the full set was active somewhere.

SMILES	Rev-erbA mod	RAM network inh	PGE2 EP2 inh	SKN-1 inh	PG9 binder	EP2 mod	Rev-erbA confirm	others
Cn1cccc1/C=C(\C#N)C(N)=S	-8	·	6	-13	-4	-16	·
Cc1ccc(CNC(=O)c2cccc3c2C(=O)c2ccc(N4CCOCC4)cc2S3(=O)=O)cc1	-4	·	·	16	0	·	·
Cc1cc(NC(=O)CSc2nc(-c3cccnc3)ccc2C#N)no1	-1	1	13	-2	-1	7	·
Cc1cc2cc3c(cc2n2c(SCC(=O)N4CCC(C)CC4)nnc12)OCO3	·	·	8	·	·	-24	·
CC(C)[C@@H](Cn1nc(-c2ccc(F)c(F)c2)ccc1=O)NC(=O)c1cscn1	·	·	·	·	·	-11	·
Cc1cccc(N2C(=O)c3cccc4c(N)ccc(c34)C2=O)c1	245*	·	·	-121	-7	·	199*	RORg DNA counter=i
Cc1ccc(OCCNC(=O)CCc2nc3sc4c(c3c(=O)[nH]2)CCCC4)cc1	20*	·	·	10	7	·	12
COc1cc2c3nnc(-c4ccc(F)cc4)c-3cn(Cc3ccccc3F)c2cc1OC	21*	4	12	-14	1	33	39*	RORg DNA counter=>40
CCCCC(=O)N=c1sc2c(OC)ccc(OC)c2n1C	23*	·	6	1	-1	10	8
CCOC(=O)c1sc(NC(=O)CN2C(=O)NC3(CCCCCCC3)C2=O)c(C(=O)OCC)c1C	28*	·	10	4	0	2	7
COc1ccc(OCc2nc3c4c(ncn3n2)-c2ccccc2CC42CCCC2)cc1	5	5	10	7	2	6	·
O=C(NC1CCCCCCC1)c1cc(-c2ccccn2)nc2ccccc12	41*	0	2	0	0	-4	0
COc1ccccc1C(=O)NC(=O)COC(=O)Cc1n[nH]c(=O)c2ccccc12	-1	·	·	-18	-3	·	·
COc1ccc(C(NC(=O)c2cncnc2)c2nccn2C)cc1 (stereo not drawn)	·	·	·	·	·	17	·
Cn1cc(SCC(=O)NCC2CCCO2)c2ccccc21 (stereo not drawn)	30*	1	13	-8	-2	15	1
COc1ccc(-n2nc(C(=O)NCC(=O)Nc3ccccn3)c3ccccc3c2=O)cc1Cl	66*	2	·	-13	1	12	45*	RORg DNA counter=i
O=C(Cc1ccc(Cl)cc1)c1c[nH]c(C(=O)NCc2cccnc2)c1	19*	0	2	2	1	-10	35*	RORg DNA counter=>40
CCOc1ccccc1NC(=O)CSc1nnc(-c2ccncc2)n1CC	·	·	10	·	·	-12	·
COc1cccc(NC(=O)CSc2nc3ccccc3c3nc4ccccc4n23)c1	54*	2	3	4	0	12	-6
Clc1nc2c(-c3ccccc3)nnn2c2ccccc12	83*	·	7	-1	0	-7	68*	RORg DNA counter=>40
O=C(Nc1nnc(-c2cccnc2)s1)C1CCC1	·	·	14	·	·	-27	·
COc1ccc(C(=O)c2c[nH]c(C(=O)NCc3cccs3)c2)cc1	43*	4	·	17	0	-8	63*	RORg DNA counter=>40
COc1ccc(/C=C/C(=O)NC(=S)N2CCN(c3ccccc3OC)CC2)cc1	48*	·	9	1	-5	-54	39*	RORg DNA counter=>40
COCn1c(-c2ccc(OC)cc2)nc2ccccc21	6	0	17	17	3	8	·
COc1ccc(C2CC(c3ccccc3)=NN2C(=O)CCC(=O)O)c(OC)c1 (stereo not drawn)	·	·	11	·	·	-156	·
C=CCNC(=O)c1c(NC(=O)COc2cccc(C)c2)sc2c1CCCC2	·	·	6	·	·	1	·
CCC(=O)c1cn(CC(=O)Nc2cccc(OC)c2)c2ccccc12	26*	·	9	-2	-1	-20	18
CCCC(=O)NC(c1ccccc1Cl)c1cc(Cl)c2cccnc2c1O (stereo not drawn)	·	·	15	·	·	2	·
CC(C)[C@H]1CN(Cc2ccco2)CCN1C(=O)NCc1ccccc1	·	·	·	·	·	-9	·
